Laboratory results taken from PubChem BioAssay.
Records with an inconclusive call do not appear. Active and inactive are the calls of the source. Unless noted, cut-off not given; nearly all actives show AC50 up to about 30 µM.

Key:
[1] = viability loss in pontine glioma line – cell-based, SU-DIPG-XIII, MIPE4.0, CellTiter-Glo, qHTS, dose response (AID 1347061; cut-off not given, nearly all actives have AC50 up to about 37 µM;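 further: cells exposed to compound for 48 hours before readout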); settings: CellTiter-Glo ATP luminescence
[2] = viability loss in pontine glioma line – cell-based, JHH-DIPG-1, MIPE4.0, CellTiter-Glo, qHTS, dose response (AID 1347062; cut-off not given, nearly all actives have AC50 up to about 27 µM;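 on AC50: cells exposed to compound for two days before readout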); settings: JHH-DIPG-1 viability, CellTiter-Glo ATP luminescence
[3] = viability loss in pontine glioma line – cell-based, SU-DIPG-IV, MIPE4.0, CellTiter-Glo, qHTS, dose response (AID 1347063); settings: CellTiter-Glo ATP luminescence;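 further: compound exposure lasted 48 hours before the viability readout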
[4] = viability loss in pontine glioma line – cell-based, SU-DIPG-XIII, MIPE5.0, CellTiter-Glo, qHTS, dose response (AID 1347064; cut-off not given, nearly all actives have AC50 up to about 23 µM;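 on AC50: cells exposed to compound for 48 hours before the viability read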); settings: CellTiter-Glo ATP luminescence
[5] = viability loss in pontine glioma line – cell-based, SU-DIPG-XXV, MIPE5.0, CellTiter-Glo, qHTS, dose response (AID 1347065; cut-off not given, nearly all actives have AC50 up to about 26 µM;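 further: cells exposed to compound for 48 hours before ATP readout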); settings: CellTiter-Glo ATP luminescence
[6] = growth inhibition of DIPG cells – cell-based, MIPE4.0 library, CellTiter-Glo luminescence, qHTS (AID 1347066); settings: SU-DIPG-VI viability, CellTiter-Glo ATP luminescence;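 further: cells exposed to compound for 48 hours before readout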
[7] = JHH-DIPG-1 glioma cell viability, MIPE5.0 library, CellTiter-Glo luminescence, qHTS (AID 1347067; cut-off not given, nearly all actives have AC50 up to about 26 µM;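 further: cells exposed to compound for 48 hours before readout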); settings: JHH-DIPG-1 glioma viability, CellTiter-Glo ATP luminescence
[8] = growth inhibition of DIPG cells – cell-based, MIPE5.0 library, qHTS (AID 1347068; cut-off not given, nearly all actives have IC50 up to about 30 µM;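 on IC50: cells exposed to compound for 48 hours before viability readout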); settings: SU-DIPG-XXV viability
[9] = viability loss with induced miR-34 in A549 – imaging, A549 dox-inducible miR-34, nuclei and caspase counts, primary screen (AID 1347080;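 active means compounds whose cell count with miR-34 switched on is under 0.7 times the count with it off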); settings: A549 miR-34 inducible, Hoechst nuclei count, 48 h
[10] = MELAS cybrid and Rieske KO viability enhancers – cell-based, MELAS cybrids, Rieske KO mouse fibroblasts, CellTiter-Glo, primary screen (AID 1508586;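 active means mean z-score across replicates of 1.96 or higher in either the MELAS or the Rieske mutant cell line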;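 further: z relative to plate mean and SD of compound and empty wells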); settings: low glucose
[11] = stronger effect = lower value, cell number ratio, induced over uninduced
[12] = measured here: relative caspase fold change +Dox/-Dox
[13] = measured here: total cells with miR-34 induction, stronger effect = lower value
[14] = measured here: total cells without miR-34 induction
[15] = MELAS cybrid survival, CellTiter-Glo 48 h, stronger effect = higher value
[16] = Rieske KO mouse fibroblast survival, CellTiter-Glo 72 h

CCc1ccc(/C=C2/SC(=S)NC2=O)cc1
1.81: fold change [9, 12]
8940: cell count [9, 13]
inactive: outcome [1] | outcome [2] | outcome [3] | outcome [4] | outcome [5] | outcome [6] | outcome [7] | outcome [8] | fold change [9, 11] 1
8930: cell count [9, 14]

COc1ccc(Cc2ccc(NC(N)=O)cc2)cc1-c1cccc(Cl)c1
inactive: outcome [1] | outcome [2] | outcome [3] | outcome [4] | outcome [5] | outcome [6] | outcome [7]

C[C@@H]1CCO[C@H]2Cn3cc(C(=O)NCc4ccc(F)cc4F)c(=O)c(O)c3C(=O)N12
inactive: outcome [1] | outcome [2]

CCOC(=O)C1=C[C@@H](OC(CC)CC)[C@H](NC(C)=O)[C@@H](N)C1
9340: cell count [9, 13]
inactive: outcome [1] | outcome [2] | outcome [3] | outcome [4] | outcome [5] | outcome [6] | outcome [7] | outcome [8] | fold change [9, 11] 0.9 | z-score [10, 15] 0.348
10400: cell count [9, 14]
-0.618: z-score [10, 16]
1.08: fold change [9, 12]

O=C(O)c1ccc(-c2cc3cccnc3c(-c3ccc4nonc4c3)n2)cc1
active: AC50 [2] 20.9 µM | AC50 [3] 26.4 µM
inactive: outcome [1]

O=C(NCCCCN1CCOCC1)c1cc2ccccc2o1
active: AC50 [7] 23.5 µM
inactive: outcome [1] | outcome [2] | outcome [3] | outcome [4] | outcome [5] | outcome [6] | outcome [8]

Cc1ccc(NC(=O)Nc2cc(C(F)(F)F)ccc2F)cc1Nc1ccc2c(c1)NC(=O)/C2=C\c1ccc[nH]1
active: AC50 [1] 18.7 µM | AC50 [2] 18.7 µM | AC50 [3] 4.18 µM | AC50 [4] 8.33 µM | AC50 [5] 6.61 µM | AC50 [6] 3.72 µM | AC50 [7] 10.5 µM | IC50 [8] 9.34 µM

Nc1ncnc2c1c(-c1cccc(OCc3ccccc3)c1)cn2C1CC(CN2CCCC2)C1 (stereo not drawn)
1430: cell count [9, 14]
0.675: fold change [9, 12]
0.635: z-score [10, 16]
1510: cell count [9, 13]
inactive: fold change [9, 11] 1.06 | z-score [10, 15] -0.449
active: AC50 [1] 16.6 µM | AC50 [2] 20.9 µM | AC50 [3] 20.9 µM | AC50 [4] 1.18 µM | AC50 [5] 0.934 µM | AC50 [6] 1.18 µM | AC50 [7] 18.6 µM | IC50 [8] 4.68 µM
